# Reference: the supplement of paper PMC6089552
# Hit rate of the full screen: of about 3,200 compounds, about 300 (9.4%) showed activity. This is one part of a sample in which actives are shown more often than they occur.
# Tested on: A673/TR/shEF
# Assay: cell viability (LOESS-normalised, relative to median of negative controls) (log2 ratio); higher = more viable cells (less compound effect), active = hit call of the paper (over 3 MAD below the median)
# Conditions: treatment time: 72 h
# In short: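 A673/TR/shEF Ewing sarcoma cells were plated at 1,500 per well in 384-well plates and cultured with or without doxycycline, added 24 h before compounds, to induce EWS-FLI1 shRNA knockdown. Library compounds at two or more concentrations, alongside DMSO controls, were applied for three days. Cell viability was measured by CellTiter-Glo luminescence on an Envision reader. Readings were LOESS-corrected per plate, divided by the median of negative controls and log2-transformed, and hits were wells lying at least three median absolute deviations from the median of all screened wells.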
# [1] = 0.25 µM, library screen: screen1, EWS-FLI1 expression: high (no doxycycline)
# [2] = 0.25 µM, library screen: screen1, EWS-FLI1 expression: low (doxycycline-induced shRNA knockdown)
# [3] = 2.5 µM, library screen: screen1, EWS-FLI1 expression: high (no doxycycline)
# [4] = 2.5 µM, library screen: screen1, EWS-FLI1 expression: low (doxycycline-induced shRNA knockdown)
# [5] = 0.025 µM, library screen: screen1, EWS-FLI1 expression: high (no doxycycline)
# [6] = 0.025 µM, library screen: screen1, EWS-FLI1 expression: low (doxycycline-induced shRNA knockdown)
# [7] = 25 µM, library screen: screen1, EWS-FLI1 expression: high (no doxycycline)
# [8] = 25 µM, library screen: screen1, EWS-FLI1 expression: low (doxycycline-induced shRNA knockdown)
# [9] = 0.103 µM, library screen: screen3, EWS-FLI1 expression: high (no doxycycline)
# [10] = 0.103 µM, library screen: screen3, EWS-FLI1 expression: low (doxycycline-induced shRNA knockdown)
# [11] = 0.308 µM, library screen: screen3, EWS-FLI1 expression: high (no doxycycline)
# [12] = 0.308 µM, library screen: screen3, EWS-FLI1 expression: low (doxycycline-induced shRNA knockdown)
# [13] = 0.926 µM, library screen: screen3, EWS-FLI1 expression: high (no doxycycline)
# [14] = 0.926 µM, library screen: screen3, EWS-FLI1 expression: low (doxycycline-induced shRNA knockdown)
# [15] = 2.8 µM, library screen: screen3, EWS-FLI1 expression: high (no doxycycline)
# [16] = 2.8 µM, library screen: screen3, EWS-FLI1 expression: low (doxycycline-induced shRNA knockdown)
# [17] = 8.3 µM, library screen: screen3, EWS-FLI1 expression: high (no doxycycline)
# [18] = 8.3 µM, library screen: screen3, EWS-FLI1 expression: low (doxycycline-induced shRNA knockdown)
# [19] = 25 µM, library screen: screen3, EWS-FLI1 expression: high (no doxycycline)
# [20] = 25 µM, library screen: screen3, EWS-FLI1 expression: low (doxycycline-induced shRNA knockdown)
structure (smiles),measurement,setting,value
OC[C@@H](O)C(O)[C@H](O)CO,cell viability (log2),[1],0.179 (inactive)
same,cell viability (log2),[2],0.0545 (inactive)
same,cell viability (log2),[3],0.145 (inactive)
same,cell viability (log2),[4],0.0215 (inactive)
O=C(O)c1cc(NCc2cc(O)ccc2O)ccc1O,cell viability (log2),[5],0.268 (inactive)
same,cell viability (log2),[6],-0.135 (inactive)
same,cell viability (log2),[1],0.324
same,cell viability (log2),[2],0.0214 (inactive)
same,cell viability (log2),[3],-0.24 (active)
same,cell viability (log2),[4],-0.0017 (inactive)
same,cell viability (log2),[7],-0.388 (active)
same,cell viability (log2),[8],0.0315 (inactive)
O=C(O)c1cc(N(Cc2ccccc2O)Cc2cc(O)ccc2O)ccc1O,cell viability (log2),[5],0.17 (inactive)
same,cell viability (log2),[6],0.0496 (inactive)
same,cell viability (log2),[1],0.173 (inactive)
same,cell viability (log2),[2],0.132 (inactive)
same,cell viability (log2),[3],0.0556 (inactive)
same,cell viability (log2),[4],0.0297 (inactive)
same,cell viability (log2),[7],0.0931 (inactive)
same,cell viability (log2),[8],0.144 (inactive)
O=C(O)c1cc(O)ccc1O,cell viability (log2),[1],0.00691 (inactive)
same,cell viability (log2),[2],0.0897 (inactive)
same,cell viability (log2),[3],0.0219 (inactive)
same,cell viability (log2),[4],0.0883 (inactive)
O=C(NCO)c1cccnc1,cell viability (log2),[1],0.28
same,cell viability (log2),[2],0.147 (inactive)
same,cell viability (log2),[3],0.255 (inactive)
same,cell viability (log2),[4],0.103 (inactive)
Cc1ccc(NC(=O)c2ccc(CN3CCN(C)CC3)cc2)cc1Nc1nc(-c2cccnc2)cs1,cell viability (log2),[9],0.122 (inactive)
same,cell viability (log2),[10],0.0762 (inactive)
same,cell viability (log2),[11],0.0521 (inactive)
same,cell viability (log2),[12],0.0956 (inactive)
same,cell viability (log2),[13],0.0749 (inactive)
same,cell viability (log2),[14],0.0933 (inactive)
same,cell viability (log2),[15],0.0638 (inactive)
same,cell viability (log2),[16],0.131 (inactive)
same,cell viability (log2),[17],0.061 (inactive)
same,cell viability (log2),[18],0.0802 (inactive)
same,cell viability (log2),[19],-0.709 (active)
same,cell viability (log2),[20],0.154 (inactive)
Cc1ccc(NC(=O)c2ccc(CN3CCN(C)CC3)cc2)cc1Nc1nccc(-c2cccnc2)n1,cell viability (log2),[9],0.102 (inactive)
same,cell viability (log2),[10],0.119 (inactive)
same,cell viability (log2),[11],0.178 (inactive)
same,cell viability (log2),[12],0.125 (inactive)
same,cell viability (log2),[13],0.121 (inactive)
same,cell viability (log2),[14],0.129 (inactive)
same,cell viability (log2),[15],0.135 (inactive)
same,cell viability (log2),[16],0.128 (inactive)
same,cell viability (log2),[17],0.122 (inactive)
same,cell viability (log2),[18],0.126 (inactive)
same,cell viability (log2),[19],-0.195 (active)
same,cell viability (log2),[20],0.146 (inactive)
Nc1ccccc1NC(=O)c1ccc(CNc2nccc(-c3cccnc3)n2)cc1,cell viability (log2),[9],0.0488 (inactive)
same,cell viability (log2),[10],0.158 (inactive)
same,cell viability (log2),[11],0.0583 (inactive)
same,cell viability (log2),[12],0.0629 (inactive)
same,cell viability (log2),[13],-0.0966 (inactive)
same,cell viability (log2),[14],0.141 (inactive)
same,cell viability (log2),[15],-0.554 (active)
same,cell viability (log2),[16],0.00492 (inactive)
same,cell viability (log2),[17],-1.39 (active)
same,cell viability (log2),[18],-0.431 (active)
same,cell viability (log2),[19],-3.23 (active)
same,cell viability (log2),[20],-1.08 (active)
Cc1cn(-c2cc(NC(=O)c3ccc(C)c(Nc4nccc(-c5cccnc5)n4)c3)cc(C(F)(F)F)c2)cn1,cell viability (log2),[9],0.0821 (inactive)
same,cell viability (log2),[10],0.114 (inactive)
same,cell viability (log2),[11],0.0305 (inactive)
same,cell viability (log2),[12],0.0807 (inactive)
same,cell viability (log2),[13],0.00582 (inactive)
same,cell viability (log2),[14],0.101 (inactive)
same,cell viability (log2),[15],-0.0305 (inactive)
same,cell viability (log2),[16],0.116 (inactive)
same,cell viability (log2),[17],0.0184 (inactive)
same,cell viability (log2),[18],0.0705 (inactive)
same,cell viability (log2),[19],-0.057 (inactive)
same,cell viability (log2),[20],0.0892 (inactive)
Cc1ccncc1Nc1ncccc1C(=O)Nc1ccc(C2(C#N)CCCC2)cc1,cell viability (log2),[9],0.0267 (inactive)
same,cell viability (log2),[10],0.0194 (inactive)
same,cell viability (log2),[11],0.0111 (inactive)
same,cell viability (log2),[12],-0.0325 (inactive)
same,cell viability (log2),[13],-0.00588 (inactive)
same,cell viability (log2),[14],-0.00768 (inactive)
same,cell viability (log2),[15],-0.00204 (inactive)
same,cell viability (log2),[16],-0.0249 (inactive)
same,cell viability (log2),[17],0.00934 (inactive)
same,cell viability (log2),[18],-0.0211 (inactive)
same,cell viability (log2),[19],-0.0197 (inactive)
same,cell viability (log2),[20],0.0222 (inactive)
COCCOC(=O)C1=C(C)NC2=C(C(=O)CCC2)C1c1ccc(C)s1 (stereo unspecified),cell viability (log2),[1],-0.0698 (inactive)
same,cell viability (log2),[2],0.0631 (inactive)
same,cell viability (log2),[3],0.0308 (inactive)
same,cell viability (log2),[4],0.207 (inactive)
CC(=O)c1c(O)c(C)c(O)c2c1oc1c(C(C)=O)c(O)c(C)c(O)c12,cell viability (log2),[1],0.0278 (inactive)
same,cell viability (log2),[2],-0.0408 (inactive)
same,cell viability (log2),[3],0.0533 (inactive)
same,cell viability (log2),[4],0.172 (inactive)
CCCCCCCCCCCCCCCCCC(=O)OC[C@H](COP(=O)(O)OCC(O)COP(=O)(O)OC[C@@H](COC(=O)CCCCCCCCCCCCCCCCC)OC(=O)CCCCCCCCCCCCCCCCC)OC(=O)CCCCCCCCCCCCCCCCC (stereo partly specified),cell viability (log2),[1],0.0223 (inactive)
same,cell viability (log2),[2],0.0715 (inactive)
same,cell viability (log2),[3],0.128 (inactive)
same,cell viability (log2),[4],0.138 (inactive)
C=C(C)C1Cc2c(ccc(C(=O)O)c2O)O1 (stereo unspecified),cell viability (log2),[1],0.0493 (inactive)
same,cell viability (log2),[2],-0.00474 (inactive)
same,cell viability (log2),[3],0.106 (inactive)
same,cell viability (log2),[4],0.105 (inactive)
CC=C(C)C(=O)OC1[C@@H]2C=C3C4CC(=O)O[C@@H](c5ccoc5)[C@]4(C)CCC3[C@@](C)(C2=O)[C@@H](C(O)C(=O)OC)C1(C)C (stereo partly specified),cell viability (log2),[1],0.075 (inactive)
same,cell viability (log2),[2],-0.00745 (inactive)
same,cell viability (log2),[3],0.149 (inactive)
same,cell viability (log2),[4],0.0968 (inactive)
CC(C)=CCC/C(C)=C/CC/C(C)=C/CO,cell viability (log2),[1],0.153 (inactive)
same,cell viability (log2),[2],0.0866 (inactive)
same,cell viability (log2),[3],0.208 (inactive)
same,cell viability (log2),[4],0.106 (inactive)
COc1c(CC(=O)c2cc3c(cc2O)OC(C)(C)C(O)C3)ccc2c1C=CC(C)(C)O2 (stereo unspecified),cell viability (log2),[1],0.0608 (inactive)
same,cell viability (log2),[2],-0.00504 (inactive)
same,cell viability (log2),[3],0.0765 (inactive)
same,cell viability (log2),[4],0.0703 (inactive)
COc1ccc(-c2c(OC)c3c(OC)c4c(cc3oc2=O)OC(C)(C)C=C4)cc1,cell viability (log2),[1],0.0786 (inactive)
same,cell viability (log2),[2],0.00334 (inactive)
same,cell viability (log2),[3],0.211 (inactive)
same,cell viability (log2),[4],0.00828 (inactive)
CCN(CCCc1ccccc1)CCCc1ccccc1,cell viability (log2),[1],0.0709 (inactive)
same,cell viability (log2),[2],0.129 (inactive)
same,cell viability (log2),[3],0.11 (inactive)
same,cell viability (log2),[4],0.151 (inactive)
COc1cc(C2NC(=S)NC(C)=C2C(=O)Nc2cccc(Cl)c2)cc(OC)c1OC (stereo unspecified),cell viability (log2),[1],0.123 (inactive)
same,cell viability (log2),[2],0.0893 (inactive)
same,cell viability (log2),[3],0.204 (inactive)
same,cell viability (log2),[4],0.0553 (inactive)
CCOC(=O)c1oc2c(OC)c(O)cc(O)c2c(=O)c1-c1cc(OC)c(OC)c(OC)c1,cell viability (log2),[1],0.036 (inactive)
same,cell viability (log2),[2],0.0305 (inactive)
same,cell viability (log2),[3],-0.00359 (inactive)
same,cell viability (log2),[4],-0.108 (inactive)
COc1ccc(OC)c(C2NC(=O)NC(C)=C2C(=O)Nc2ccccc2Cl)c1 (stereo unspecified),cell viability (log2),[1],0.0793 (inactive)
same,cell viability (log2),[2],0.107 (inactive)
same,cell viability (log2),[3],0.0921 (inactive)
same,cell viability (log2),[4],0.116 (inactive)
CC1(C)COC(CC(=O)O)CN1 (stereo unspecified),cell viability (log2),[1],0.11 (inactive)
same,cell viability (log2),[2],0.00312 (inactive)
same,cell viability (log2),[3],0.108 (inactive)
same,cell viability (log2),[4],0.0408 (inactive)
CCSc1nnc(-c2ccc([N+](=O)[O-])cc2)n1-c1ccccc1,cell viability (log2),[1],0.0862 (inactive)
same,cell viability (log2),[2],0.0888 (inactive)
same,cell viability (log2),[3],0.0629 (inactive)
same,cell viability (log2),[4],0.153 (inactive)
CC(C)CCCC(C)C1CCC2C3CC=C4CC(=O)CCC4(C)C3CCC12C (stereo unspecified),cell viability (log2),[1],0.0196 (inactive)
same,cell viability (log2),[2],0.0967 (inactive)
same,cell viability (log2),[3],0.0967 (inactive)
same,cell viability (log2),[4],0.133 (inactive)
NNCCc1ccccc1,cell viability (log2),[1],0.0542 (inactive)
same,cell viability (log2),[2],0.11 (inactive)
same,cell viability (log2),"0.25 µM, library screen: screen2, EWS-FLI1 expression: high (no doxycycline)",0.136 (inactive)
same,cell viability (log2),"0.25 µM, library screen: screen2, EWS-FLI1 expression: low (doxycycline-induced shRNA knockdown)",-0.0727 (inactive)
same,cell viability (log2),[3],0.2 (inactive)
same,cell viability (log2),[4],0.188 (inactive)
same,cell viability (log2),"2.5 µM, library screen: screen2, EWS-FLI1 expression: high (no doxycycline)",-0.435 (active)
same,cell viability (log2),"2.5 µM, library screen: screen2, EWS-FLI1 expression: low (doxycycline-induced shRNA knockdown)",-0.392 (active)
